# An excerpt weighted towards active compounds, which were near 3% of everything screened.
# HEK293 viab – GF-AFC viability counterscreen for inhibitors of alpha-synuclein gene (SNCA) expression; HEK-293-SNCA-luc viability, GF-AFC fluorescence, 24 h; Potency, µM (titrated, usually from 57.1 µM), for the others: at the highest dose activity change, negative = cytotoxicity, usual class: cytotoxic; hit rate 0.12% among 150,000; AID 1671193, 2021;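 note: potency is the fitted concentration of half-maximal effect; 0% = DMSO-treated cells and -100% = medium-only wells without cells; nearly all actives have a fitted effect of over 30% in size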
#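 Cytotoxicity counterscreen: after 24 h compound treatment of genome-edited SNCA-luciferase HEK-293 cells, live-cell protease substrate GF-AFC read by fluorescence after 30 min; activity scaled between DMSO (0%) and medium-only (-100%), curves Hill-fitted.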
# IP6K1 inh – Primary qHTS assay for small molecule inhibitors of Inositol hexaphosphate kinase 1 (IP6K1); IP6K1 kinase, ADP-Glo luminescence, 2 h; stronger effect = lower value; hit rate 0.81% among 140,000; activity change, % (series mostly up to about 58 µM); AID 1645851, 2021; Inositol hexakisphosphate kinase 1 (Homo sapiens), Q92551; in the data active = activity change below about -25%; note: % is set by controls: 0 for no effect and ±100 for the full control effect
# Target sequence (Q92551 whole entry, looked up): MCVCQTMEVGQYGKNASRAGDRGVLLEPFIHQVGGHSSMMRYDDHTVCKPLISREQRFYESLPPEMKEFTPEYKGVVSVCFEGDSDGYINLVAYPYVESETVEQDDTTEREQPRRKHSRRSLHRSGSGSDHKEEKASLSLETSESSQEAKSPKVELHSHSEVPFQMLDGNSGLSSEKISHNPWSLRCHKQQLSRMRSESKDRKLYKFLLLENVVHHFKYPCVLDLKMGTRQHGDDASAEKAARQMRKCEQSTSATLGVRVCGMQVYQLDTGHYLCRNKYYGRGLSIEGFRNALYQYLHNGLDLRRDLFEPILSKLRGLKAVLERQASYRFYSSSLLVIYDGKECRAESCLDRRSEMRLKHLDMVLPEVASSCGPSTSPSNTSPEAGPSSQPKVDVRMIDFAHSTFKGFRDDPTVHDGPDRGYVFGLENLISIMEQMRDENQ
#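 ADP-Glo luminescence measures ADP made by human IP6K1 during a 2 h RT reaction with ATP/IP6 (mix at 1.3 mM/130 uM); top library doses 57.5 and 19.1 uM final.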
# KDM5B inh – Primary screen for KDM5B Histone Demethylases FDH-coupled qHTS. Lysine-specific demethylase 5B (Homo sapiens), Q9UGL1. KDM5B demethylase, FDH-coupled NADH fluorescence (FDH is formaldehyde dehydrogenase). Potency, µM (series often up to 57.7 µM), usual class: inhibitors. hit rate 2.6% among 220,000. AID 1347165, 2019; note: potency is the fitted concentration of half-maximal effect; 0% is about no effect; nearly all actives have a fitted effect of over 70% in size
#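 Measured: NADH fluorescence change, 30 min, RT. System: KDM5BΔAP 200 nM final, H3K4me3 peptide, α-KG, Fe(II), ascorbate, NAD⁺ plus FDH, pH 7.5 HEPES. Compounds: titrated, 10 min pre-incubation with enzyme.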
# SNCA expr inhib – Primary qHTS assay for inhibitors of alpha-synuclein gene (SNCA) expression. HEK-293 SNCA-luciferase knock-in, luminescence, 24 h. Potency, µM (top dose mostly 57.2 µM), without a hit: top-dose activity change, negative = inhibition, usual class: inhibitors. hit rate 0.17% among 140,000. AID 1671194, 2021;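 note: potency is the fitted concentration of half-maximal effect; plate controls were DMSO cells for no effect and cell-free wells for full effect; nearly all actives have a fitted effect of over 45% in size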
# * marks the source's active call; other numbers are inactive results; i = inactive; ? = inconclusive; nt = no result given; [ ] = remark or other dose. Unless noted, calls come from the whole dose curve; as a rule, active = well fitted curve in the direction sought with a large enough effect; inconclusive = small, poorly fitted or top-dose-only effect, or another doubt; inactive = no such curve, though single readings can be large; an effect the other way counts as inactive or inconclusive.
SMILES,HEK293 viab,IP6K1 inh,KDM5B inh,SNCA expr inhib
O=C(Nc1nc2ccccc2s1)c1ccc2c(c1)OCCN(CCC(F)(F)F)C2,-19.6%[87.6 µM],-11.5,31.6µM*,60.0%[87.6 µM]
O=C(NC1CCCC1)NC1CCN(c2nc3ncccc3o2)CC1,-21.4%[87.6 µM],-3.8,35.5µM*,10.5%[87.6 µM]
Cc1cc(-c2cnc3[nH]cc(CC(N)=O)c3c2)ccn1,12.1%[87.6 µM],-6.9,i,11.5%[87.6 µM]
Cc1noc(C)c1-c1cc2cc(CO)oc2c(NC2CCOCC2)n1,15.6%[87.6 µM],8.7,35.5µM*,85.6%[87.6 µM]
COc1ccc(C(=O)NC[C@@H]2C=C(C)[C@H](Cc3nc4ccncc4[nH]3)C[C@H]2C(C)C)cc1,?,16.3,i,-22.5%[87.6 µM]
O=C(NC1CCCc2ccccc21)c1cc2c(s1)CCC2 (stereo not given),nt,nt,i,nt
O=C(c1ccc(Cl)cc1)N1CCN(c2ccc3nnc(-c4ccccc4)n3n2)CC1,nt,-0.7,nt,nt
Cc1cc(C)n(CCC(=O)N2CCCC(c3nnnn3C)C2)n1 (stereo not given),4.9%,-11.7,25.1µM*,4.0%
CN(C)c1cccc(NC(=O)c2ccc3c(c2)NC(C)(COc2cccnc2)CO3)c1 (stereo not given),-4.8%[87.6 µM],-15.2,?,30.5%[87.6 µM]
Cc1ccc(CNC(=O)c2ccc3c(c2)c(C)c(C)n3Cc2ccccc2)o1,4.1%,23.4,?,44.4%
CN1Cc2cccn2CC1CNC(=O)c1nn(C)c2ccccc12 (stereo not given),-14.6%,-2.9,15.8µM*,0.2%
COc1ccc(C(=O)NCCn2ccn3nc(-c4cccc(OC)c4)cc3c2=O)cc1,-21.8%,-9.2,22.4µM*,0.8%
Cc1ccc(Nc2ccnc(N3CCCC(C(=O)NCc4cccc(Cl)c4)C3)n2)cc1 (stereo not given),-3.8%[12.5 µM],-5.3,nt,?
CC(C)NC(=O)C1CCN(c2nccc(Nc3ccccc3F)n2)CC1,6.3%,-5.2,nt,-9.0%
O=C(COc1ccc(F)cc1)NCC1Cn2cccc2CN1Cc1ccccc1 (stereo not given),-3.5%,-0.9,25.1µM*,0.4%
CCCNC(=O)Cc1csc2nc(C)c(-c3cc(C)n(-c4cc(Cl)ccc4C)n3)c(=O)n12,-0.8%,14.6,28.2µM*,11.9%
COC(=O)CNC(=O)c1nc(-c2ccsc2)c2cnccn12,16.7%[87.6 µM],2.7,39.8µM*,-29.6%[87.6 µM]
O=C(Nc1cccc(C(F)(F)F)c1)c1nc2c(o1)CCN(Cc1cccs1)CC2,0.4%[87.6 µM],11.1,31.6µM*,3.5%[87.6 µM]
COc1cccc(CN2CC3(CCN(C)C3)c3cc(C(=O)NC4CCCCC4)ccc32)c1 (stereo not given),-7.0%[87.6 µM],-1.8,35.5µM*,?
O=C(NCc1cccc(Cl)c1)C1CCCN(Cc2cccc(-c3ccsc3)c2)C1 (stereo not given),nt,-6.4,nt,nt
CC(C)[S+](=O)([O-])N(C)Cc1cccc(N2CCN([S+](=O)([O-])c3c(Cl)cccc3Cl)CC2)c1F,nt,4.1,nt,nt
Cc1noc2c(-c3cccnc3NCc3cnccn3)cc(-c3ccccc3)nc12,10.1%[87.6 µM],10.4,31.6µM*,-14.9%[87.6 µM]
COCCn1c(C)nnc1-c1cc(-c2ccc(OC)c(OC)c2)ccn1,3.9%[87.6 µM],-8.9,31.6µM*,30.6%[87.6 µM]
Cn1ncc2c(C(=O)NC3CCCC3)cc(-c3cccc(F)c3)nc21,nt,19.6,nt,nt
COc1ccc2[nH]c3c(c2c1)CCNC31CCN(C(=O)COc2ccc(F)cc2)CC1,-8.5%[12.5 µM],11.2,?,5.9%
CC(=O)Nc1cccc(-c2cc3c(ccn3Cc3ccncc3)c(N3CCOCC3)n2)c1,9.2%[87.6 µM],-1.5,28.2µM*,6.3%[87.6 µM]
COC(=O)N1CC(N2C(=O)c3c(c(C)nn3-c3ccccc3)C2C2CC2)C1 (stereo not given),nt,0.0,nt,nt
O=C(NC1CCCC1)c1ccc(-c2ccc(N3CCSCC3)nc2)cc1,-5.9%,-0.8,28.2µM*,31.6%
CCc1noc(-c2cccn3c(CNC(=O)Cc4c[nH]c5ccccc45)nnc23)n1,7.9%,12.5,?,-1.3%

# Screening data from PubChem.
